# The list is not random: actives were taken first. Their share in the collection is about 19%.
# IL1B secr inh: inflammasome signaling inhibition, IL-1 beta readout; activity change, % at 57.5 µM; 4.7% of 360,000 active; AID 743279; THP-1 LPS/ATP IL-1B secretion, AlphaLISA, 16 h; hits give low values; in the data active = activity change below about -50%; inconclusive = mostly about -30% to -49%
#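 THP-1 cells pretreated 1 hr with compounds (up to 57.5 uM final), then stimulated with LPS (250 ng/mL final) plus ATP (1.25 mM final); secreted IL-1B measured by AlphaLISA after 16 hr, decreased signal indicating inhibition.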
# TDP1 cell noCPT: qHTS for Inhibitors of human tyrosyl-DNA phosphodiesterase 1 (TDP1): qHTS in cells in absence of CPT. DT40 Tdp1-/- hTDP1 cells, no CPT, ATP luminescence, 48 h. Potency, µM (top dose mostly 46.2 µM), inactives show at the highest dose activity change, negative = growth inhibition, usual class: inhibitors. 15% of 420,000 active; note: potency is the fitted concentration of half-maximal effect; nearly all actives have a fitted effect of over 55% in size
#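 Growth of hTDP1-complemented DT40 Tdp1-knockout cells is measured by ATP luminescence after at least 48 hr compound exposure at 37 °C, with DMSO substituting for the 20 nM CPT used in the parallel screen.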
# HT1080 IDH1KD tx: HT-1080 IDH1 knockdown cell toxicity (counter line); Potency, µM (series often up to 46.1 µM), inactives show top-dose activity, negative = toxicity, usual class: cytotoxic; HT-1080 IDH1 knockdown viability, ATP luminescence, 48 h; 2% of 360,000 active;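 note: potency is the fitted concentration of half-maximal effect; 0% = DMSO wells and -100% = cell-free medium wells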
#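 Luminescent ATP read-out (CellTiter-Glo, 10 min at room temperature) after 48 h compound exposure at 37 °C gave viability of IDH1-knockdown HT-1080 cells. Activity was normalised to DMSO and cell-free wells, then fitted as concentration-response curves.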
# DT40 TDP1 CPT: DT40-hTDP1 cell growth loss with CPT; chicken DT40 Tdp1-/-;hTDP1 cells + 20 nM CPT, ATP luminescence, 48 h; Potency, µM (highest dose often 46.2 µM), inactives show top-dose activity change, negative = growth inhibition, hits mostly inhibitors; 12% of 420,000 active; note: potency is the fitted concentration of half-maximal effect; nearly all actives have a fitted effect of over 55% in size
#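 Chicken DT40 Tdp1-/- cells complemented with human TDP1, 400 cells/well, exposed to compounds plus 20 nM camptothecin for at least 48 h at 37 C; viability read as ATP content by CellTiter-Glo luminescence.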
# HT1080-NT tox: kills 2HG-producing HT-1080-NT fibrosarcoma cells | AID 686970 | HT-1080-NT fibrosarcoma viability, CellTiter-Glo ATP luminescence, 48 h | 1.6% of 360,000 active | Potency, µM (top dose mostly 46.1 µM), for inactives: at the top dose activity, negative = less viability, most hits filed as cytotoxic;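 note: NT is the 2HG producing partner of a matched IDH1 knockdown line; potency is the fitted concentration of half-maximal effect; 0% = DMSO-treated cells and -100% = media-only wells without cells; nearly all actives have a fitted effect of over 55% in size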
#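 Fibrosarcoma NT cells, 750 per well in 5% FBS RPMI, were exposed to compound for 48 hours. Viability: CellTiter-Glo luminescence.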
# * marks the source's active call; other numbers are inactive results; ? = inconclusive; . = no result given; [ ] = remark or other dose. Unless noted, calls come from the whole dose curve; as a rule, active = well fitted curve in the direction sought with a large enough effect; inconclusive = small, poorly fitted or top-dose-only effect, or another doubt; inactive = no such curve, though single readings can be large; an effect the other way counts as inactive or inconclusive. Unless noted, % is set by controls: 0 for no effect and ±100 for the full control effect.
SMILES,IL1B secr inh,TDP1 cell noCPT,HT1080 IDH1KD tx,DT40 TDP1 CPT,HT1080-NT tox
CCOc1cc(CNc2ncnc3nc[nH]c23)ccc1OC,39.7,25.9µM*,-0.4%,?,12.6%
CCOc1ccc2c(c1)C(C)=CC(C)(C)N2S(=O)(=O)c1ccc(F)cc1,143.0,?,?,?,?
CCc1c(-c2cccc(OC)c2)ncn1Cc1cccc(-c2ccccc2)c1,-16.2,8.2µM*,?,6.51µM*,7.31µM*
Cc1ccc(NC(=O)Nc2cc(C(F)(F)F)c[nH]c2=O)cc1,-24.0,-10.0%,-0.1%,-1.8%,-3.3%
CCCCCCNC(=O)CNC(=S)N(Cc1cccs1)C1CCCCC1,?,?,-2.1%,?,-3.5%
COc1cc(S(=O)(=O)NCc2ccncc2)c(OC)cc1Br,23.9,13µM*,-1.7%,?,-2.9%
O=C(Nc1nc(-c2ccc([N+](=O)[O-])cc2)cs1)c1c(F)cccc1F,-5.9,4.61µM*,-11.8%,-2.9%,-7.3%
CC(=O)N1CCC(N(C(=O)Nc2ccc(C)c(F)c2)C(C)C)CC1,.,-2.0%,.,2.9%,.
O=C(C[C@H]1C/C=C/CC[C@@H](Cc2ccc(F)cc2)C(=O)OC[C@H](c2ccccc2)NC1=O)NCCO,26.1,-21.4%,0.0%,-14.5%,0.0%
COC(=O)C1CCN(Cc2ccc3c(c2)CN(C(=O)c2cc(-c4ccc(C)o4)[nH]n2)CCO3)CC1,.,?,.,0.082µM*,.
N#CC1=C(N)Oc2c(ccc3ccccc23)C1c1ccsc1 (stereo not drawn),13.1,0.581µM*,5.8µM*,0.82µM*,13µM*
Cc1ccc(C(=O)CCS(=O)(=O)c2ccc(Br)cc2)cc1,?,5.17µM*,2.5%,5.17µM*,4.8%
Cc1cc(C)c2c(CC(=O)Nc3ccc(S(=O)(=O)N4CCCCC4)cc3)coc2c1,.,10.3µM*,.,20.6µM*,.
Cc1nn2c(nc1=O)NNC2(C)C(C)(C)C (stereo not drawn),0.0,17.3%,?,0.1%,-21.9%
Cc1ccc(N2CC(NC(=O)c3ccc(S(=O)(=O)N4CCCC4)cc3)CC2=O)cc1C (stereo not drawn),.,18.4µM*,.,?,.
Cc1cccc(C)c1NC(=O)Nc1csc2c1CCCC2,.,-12.8%,.,-14.3%,.
O=C(/C=C/c1ccc(Cl)cc1)c1ccc([N+](=O)[O-])o1,?,0.651µM*,13µM*,1.03µM*,?
Cc1cccc2sc(NS(C)(=O)=O)nc12,49.6,1.3%,-7.4%,-8.9%,-6.4%
CCc1ccc2[nH]c(=O)c(CN(CCN(CC)CC)C(=S)NCc3ccco3)cc2c1,-63.7*,?,?,?,-21.0%
Nc1nnc(-c2ccccc2)c(-c2ccccc2)n1,-6.7,?,5.5%,?,5.2%
COCCn1c(C)cc(C(=O)COC(=O)c2ccc(Cl)c(S(N)(=O)=O)c2)c1C,0.0,?,-9.5%,?,-1.9%
COc1ccc(Cl)cc1CC1(C)C(=O)Nc2ccc(-c3ccccc3OC)cc21 (stereo not drawn),-10.4,11.6µM*,?,20.6µM*,?
COc1cc(/C=C2/SC(=Nc3ccc(O)cc3)NC2=O)ccc1O,?,0.651µM*,1.16µM*,1.03µM*,0.651µM*
Cc1cc(N2C(=O)C3C4C=CC(C4)C3C2=O)ccc1Br (stereo not drawn),5.3,-15.0%,-5.1%,-16.8%,-8.3%
CN(C(=O)Nc1ccc(C(C)(C)C)cc1)C1CCCCC1,12.1,-4.7%,-3.7%,-24.6%,13.4%
SMILES,IL1B secr inh,TDP1 cell noCPT,HT1080 IDH1KD tx,DT40 TDP1 CPT,HT1080-NT tox
CC(OC(=O)CNC(=O)C12CC3CC(CC(C3)C1)C2)C(=O)Nc1ccc(S(N)(=O)=O)cc1 (stereo not drawn),34.6,-25.3%,1.9%,11.3%,4.3%
O=C(c1cccnc1)C1CCCN(Cc2ccc3c(c2)CN(C(=O)c2ccc4[nH]ccc4c2)CCO3)C1 (stereo not drawn),.,?,.,-6.0%[9.04 µM],.
Nc1nc(N)nc(-c2cccc([N+](=O)[O-])c2)n1,-20.9,?,19.1%,-21.5%,1.0%
COc1cccc(NC(=O)c2csc3c2CCCCC3)c1,.,16.4µM*,.,20.6µM*,.
CCOc1cc(N2CCOCC2)c(OCC)cc1NC(=O)CN1CCCC1,12.7,-5.4%,4.9%,9.9%,7.2%
Oc1ccc(N=Nc2ccccc2)cc1,1.3,?,-7.0%,?,-1.3%
CON1C(=O)C(=O)N(OC)C(C)(C)C1C (stereo not drawn),38.7,-8.7%,0.6%[9.24 µM],0.1%,1.8%
Cc1cc(S(=O)(=O)c2ccc(Cl)cc2)nc(S(=O)(=O)c2ccc(Cl)cc2)c1C#N,-103.4*,0.651µM*,6.51µM*,0.651µM*,?
COc1ccc(Cl)cc1NS(=O)(=O)c1ccc2c(c1)NC(=O)CCS2,7.1,4.61µM*,-8.9%,?,4.1%
C[C@H](CO)N1C[C@H](C)[C@H](CN(C)C(=O)CC2CC2)Oc2cc(Br)ccc2S1(=O)=O,14.1,-8.4%,9.4%,-6.4%,18.6%
CN(Cc1ccccc1)S(=O)(=O)c1ccc2[nH]c3c(c2c1)CCCCC3,.,16.4µM*,.,?,.
O=C(NCc1ccccn1)c1cnn(-c2nccc(-c3cccs3)n2)c1C1CC1,.,-6.1%,.,19.0%[9.04 µM],.
O=S(=O)(NCCc1ccccc1)c1cccc(S(=O)(=O)N2CCOCC2)c1,20.8,?,-0.4%,-27.6%,1.8%
CCC1=C(OC(=O)N(CC)CC)N2C(=O)OC(=NCCc3c[nH]c4ccccc34)[C@]2(Cc2ccccc2)[C@H]2C1=CC[C@H]1C(=O)NC(=O)[C@H]12,?,16.4µM*,?,?,?
CCOC(=O)c1cc(-c2ccc(F)cc2)n(CC(=O)NC(C)CC)c1C (stereo not drawn),21.1,?,6.6%,?,10.8%
CCc1nc(SCC(=O)Nc2ccc(N(C)C)cc2)n[nH]1,-11.4,4.61µM*,1.0%,4.61µM*,-0.8%
COC(=O)c1ccc(NC(=O)CSc2nc(=O)n3cccc(C)c3n2)cc1,10.9,?,-3.3%,18.4µM*,-7.7%
Fc1ccc(CNc2ccc(N3CCN(Cc4ccccc4)CC3)cc2)cc1,?,?,-14.5%,?,-26.5%
COc1ccc(CC2(C)OC(c3ccccc3)=NN2C(C)=O)cc1 (stereo not drawn),1.2,-4.9%,2.8%,12.4%,10.2%
CC1=C(C(=O)N(C(C)C)C(C)C)CC(CC(=O)NCc2cccc3ccccc23)C(=O)N1Cc1ccccc1 (stereo not drawn),?,14.6µM*,-29.0%,?,-18.6%
O=C(COc1ccccc1)NC1CCSC1=O (stereo not drawn),1.5,-2.2%,9.1%,27.1%,-1.1%
CC(C)CC(=O)N(Cc1ccccc1)S(=O)(=O)c1ccc2c(c1)oc(=O)n2C,.,?,.,-28.8%,.
